Measured values as given in the supplement of paper PMC10849652.
Targets with a hit are over-represented here; the source holds about 8,800 in all. About 0.5% of all pairs of compound and target were hits. A number with no mark means an inactive call.

Compound: CS(=O)(=O)N1CCN(Cc2cc3nc(-c4cccc5[nH]ncc45)nc(N4CCOCC4)c3s2)CC1 [pictilisib]
Assay: log2 fold change, soluble protein after heating vs DMSO (PISA); higher = thermal stabilisation; K562 lysate, 10 uM; active = over 0.2 and 3.5 SD of the protein, either way, in both replicates (recomputed)
In short: (§1)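 Values give the log-two fold change in thermal stability against solvent controls, from duplicates. Crude K562 extract at 1 mg/mL protein, made by dounce homogenisation in PBS pH 7.4 with 1 mM MgCl2, was treated with 10 μM compound for 30 min. After 3 min heating across 48°C-58°C, aliquots were pooled, adjusted to 0.5% NP-40 at 4°C and centrifuged at 21,000xg for 90 min. The supernatant was measured by TMTpro 16plex LC-MS/MS with channel sums equalised.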

UniProt Q16539, sequence (Q16539 whole entry, looked up): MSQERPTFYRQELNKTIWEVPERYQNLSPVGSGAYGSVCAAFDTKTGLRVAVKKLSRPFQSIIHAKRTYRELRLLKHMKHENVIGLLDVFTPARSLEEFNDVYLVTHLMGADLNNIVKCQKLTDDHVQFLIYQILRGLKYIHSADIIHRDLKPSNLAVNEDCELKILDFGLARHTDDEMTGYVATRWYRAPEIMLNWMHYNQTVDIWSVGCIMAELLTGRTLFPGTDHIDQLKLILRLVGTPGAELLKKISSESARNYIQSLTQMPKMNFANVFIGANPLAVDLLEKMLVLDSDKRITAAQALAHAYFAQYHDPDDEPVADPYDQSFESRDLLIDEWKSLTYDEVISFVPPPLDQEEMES
UniProt O15243, sequence (O15243 whole entry, looked up): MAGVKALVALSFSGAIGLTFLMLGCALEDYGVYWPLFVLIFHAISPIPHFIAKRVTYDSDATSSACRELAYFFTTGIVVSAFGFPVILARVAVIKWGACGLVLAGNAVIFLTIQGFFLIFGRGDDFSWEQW
UniProt Q8IWC1, sequence (Q8IWC1 whole entry, looked up): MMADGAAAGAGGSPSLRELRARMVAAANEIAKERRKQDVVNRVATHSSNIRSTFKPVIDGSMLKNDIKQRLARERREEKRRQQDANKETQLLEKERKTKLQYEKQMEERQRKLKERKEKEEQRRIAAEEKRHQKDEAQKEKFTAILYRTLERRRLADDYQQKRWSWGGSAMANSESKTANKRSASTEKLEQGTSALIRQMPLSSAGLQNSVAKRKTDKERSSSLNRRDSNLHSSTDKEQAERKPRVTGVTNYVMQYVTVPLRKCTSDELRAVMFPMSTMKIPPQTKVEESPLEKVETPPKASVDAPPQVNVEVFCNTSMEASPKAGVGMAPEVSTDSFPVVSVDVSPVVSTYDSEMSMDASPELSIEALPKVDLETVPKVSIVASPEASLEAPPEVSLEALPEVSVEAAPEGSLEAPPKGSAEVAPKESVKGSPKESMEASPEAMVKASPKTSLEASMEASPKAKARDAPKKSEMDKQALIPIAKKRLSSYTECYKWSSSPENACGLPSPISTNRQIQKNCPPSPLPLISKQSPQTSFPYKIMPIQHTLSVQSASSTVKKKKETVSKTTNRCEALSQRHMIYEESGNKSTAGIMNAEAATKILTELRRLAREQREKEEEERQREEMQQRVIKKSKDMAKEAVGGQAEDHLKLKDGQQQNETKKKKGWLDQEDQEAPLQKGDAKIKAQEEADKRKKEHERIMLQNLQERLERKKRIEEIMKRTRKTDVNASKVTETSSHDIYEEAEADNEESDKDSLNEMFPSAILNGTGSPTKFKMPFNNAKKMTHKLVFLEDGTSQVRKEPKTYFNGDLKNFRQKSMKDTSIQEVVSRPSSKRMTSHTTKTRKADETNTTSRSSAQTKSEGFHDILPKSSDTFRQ
UniProt Q15334, sequence (Q15334 whole entry, looked up): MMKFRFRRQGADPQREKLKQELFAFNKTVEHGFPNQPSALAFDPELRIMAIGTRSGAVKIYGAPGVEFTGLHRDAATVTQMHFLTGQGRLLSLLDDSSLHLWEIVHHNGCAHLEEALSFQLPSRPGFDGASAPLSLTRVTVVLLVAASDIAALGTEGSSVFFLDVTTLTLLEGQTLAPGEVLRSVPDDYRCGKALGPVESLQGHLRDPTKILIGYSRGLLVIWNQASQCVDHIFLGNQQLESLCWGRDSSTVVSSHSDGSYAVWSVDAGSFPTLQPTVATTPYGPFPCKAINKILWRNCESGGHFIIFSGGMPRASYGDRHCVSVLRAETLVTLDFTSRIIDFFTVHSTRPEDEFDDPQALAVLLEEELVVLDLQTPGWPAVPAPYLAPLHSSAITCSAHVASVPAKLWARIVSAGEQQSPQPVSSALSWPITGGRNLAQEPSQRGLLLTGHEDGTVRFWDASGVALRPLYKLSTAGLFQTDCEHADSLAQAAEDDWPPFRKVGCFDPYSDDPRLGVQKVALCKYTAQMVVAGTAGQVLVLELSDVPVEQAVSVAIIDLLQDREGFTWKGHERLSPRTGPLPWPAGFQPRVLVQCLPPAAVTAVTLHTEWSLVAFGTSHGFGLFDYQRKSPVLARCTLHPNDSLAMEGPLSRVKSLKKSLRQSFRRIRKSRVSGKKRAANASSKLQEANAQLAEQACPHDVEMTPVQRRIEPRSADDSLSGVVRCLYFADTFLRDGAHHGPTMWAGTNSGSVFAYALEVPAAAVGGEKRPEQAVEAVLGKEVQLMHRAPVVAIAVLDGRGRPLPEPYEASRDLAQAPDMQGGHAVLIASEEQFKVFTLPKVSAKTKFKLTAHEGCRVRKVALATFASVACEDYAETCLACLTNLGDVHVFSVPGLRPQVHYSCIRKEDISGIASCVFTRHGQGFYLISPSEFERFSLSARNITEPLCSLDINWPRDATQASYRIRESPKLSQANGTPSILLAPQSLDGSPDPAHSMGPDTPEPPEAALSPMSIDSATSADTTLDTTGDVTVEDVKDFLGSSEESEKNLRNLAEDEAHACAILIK
UniProt Q8N5J2, sequence (Q8N5J2 whole entry, looked up): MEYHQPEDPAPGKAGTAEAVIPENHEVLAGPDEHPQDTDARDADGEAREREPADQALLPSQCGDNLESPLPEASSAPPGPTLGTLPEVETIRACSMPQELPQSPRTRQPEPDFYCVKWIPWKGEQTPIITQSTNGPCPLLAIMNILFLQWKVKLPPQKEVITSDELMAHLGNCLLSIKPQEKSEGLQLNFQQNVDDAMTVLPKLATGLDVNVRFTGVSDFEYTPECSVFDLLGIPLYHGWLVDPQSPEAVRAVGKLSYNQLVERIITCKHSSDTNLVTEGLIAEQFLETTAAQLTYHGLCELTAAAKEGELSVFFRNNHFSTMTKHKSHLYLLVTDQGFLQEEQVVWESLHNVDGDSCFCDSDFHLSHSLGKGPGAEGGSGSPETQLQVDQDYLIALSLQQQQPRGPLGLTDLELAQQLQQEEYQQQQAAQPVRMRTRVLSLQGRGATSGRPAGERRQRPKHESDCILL
UniProt Q9NSK0, sequence (Q9NSK0 whole entry, looked up): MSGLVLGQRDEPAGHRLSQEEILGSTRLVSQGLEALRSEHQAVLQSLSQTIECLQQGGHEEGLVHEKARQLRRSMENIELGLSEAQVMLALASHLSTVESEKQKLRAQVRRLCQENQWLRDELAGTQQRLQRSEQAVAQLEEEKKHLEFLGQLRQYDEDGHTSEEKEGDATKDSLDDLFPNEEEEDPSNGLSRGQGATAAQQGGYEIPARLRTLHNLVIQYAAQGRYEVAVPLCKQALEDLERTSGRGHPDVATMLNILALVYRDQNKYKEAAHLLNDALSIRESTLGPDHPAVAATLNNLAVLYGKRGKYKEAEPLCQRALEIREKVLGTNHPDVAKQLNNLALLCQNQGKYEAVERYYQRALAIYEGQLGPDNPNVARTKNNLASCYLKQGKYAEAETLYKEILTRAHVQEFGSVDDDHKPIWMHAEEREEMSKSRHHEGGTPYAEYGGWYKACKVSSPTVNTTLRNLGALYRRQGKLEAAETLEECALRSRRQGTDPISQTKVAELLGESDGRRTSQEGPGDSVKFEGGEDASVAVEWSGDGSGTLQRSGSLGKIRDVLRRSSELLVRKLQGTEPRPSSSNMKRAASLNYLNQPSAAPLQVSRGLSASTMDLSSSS
UniProt Q9NWR8, sequence (Q9NWR8 whole entry, looked up): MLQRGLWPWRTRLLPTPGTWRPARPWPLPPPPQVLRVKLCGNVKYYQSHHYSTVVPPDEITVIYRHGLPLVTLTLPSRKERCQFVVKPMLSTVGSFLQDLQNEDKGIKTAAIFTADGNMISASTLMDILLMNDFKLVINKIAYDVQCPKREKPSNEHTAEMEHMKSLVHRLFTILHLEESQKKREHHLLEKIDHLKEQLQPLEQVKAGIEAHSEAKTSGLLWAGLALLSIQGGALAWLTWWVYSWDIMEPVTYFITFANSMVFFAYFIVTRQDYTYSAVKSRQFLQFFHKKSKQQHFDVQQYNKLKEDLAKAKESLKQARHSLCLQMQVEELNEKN
UniProt Q9UBU8, sequence (Q9UBU8 whole entry, looked up): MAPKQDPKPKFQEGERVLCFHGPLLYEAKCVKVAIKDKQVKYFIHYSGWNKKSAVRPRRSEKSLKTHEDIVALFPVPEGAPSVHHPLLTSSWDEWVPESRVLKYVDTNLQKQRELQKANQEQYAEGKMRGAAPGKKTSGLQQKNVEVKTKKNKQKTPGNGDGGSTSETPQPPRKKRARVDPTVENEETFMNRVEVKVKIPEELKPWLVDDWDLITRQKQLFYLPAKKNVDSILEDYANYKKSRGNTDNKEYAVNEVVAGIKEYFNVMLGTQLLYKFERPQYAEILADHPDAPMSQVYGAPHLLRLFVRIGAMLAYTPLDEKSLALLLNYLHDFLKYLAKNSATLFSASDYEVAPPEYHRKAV
UniProt O00522, sequence (O00522 whole entry, looked up): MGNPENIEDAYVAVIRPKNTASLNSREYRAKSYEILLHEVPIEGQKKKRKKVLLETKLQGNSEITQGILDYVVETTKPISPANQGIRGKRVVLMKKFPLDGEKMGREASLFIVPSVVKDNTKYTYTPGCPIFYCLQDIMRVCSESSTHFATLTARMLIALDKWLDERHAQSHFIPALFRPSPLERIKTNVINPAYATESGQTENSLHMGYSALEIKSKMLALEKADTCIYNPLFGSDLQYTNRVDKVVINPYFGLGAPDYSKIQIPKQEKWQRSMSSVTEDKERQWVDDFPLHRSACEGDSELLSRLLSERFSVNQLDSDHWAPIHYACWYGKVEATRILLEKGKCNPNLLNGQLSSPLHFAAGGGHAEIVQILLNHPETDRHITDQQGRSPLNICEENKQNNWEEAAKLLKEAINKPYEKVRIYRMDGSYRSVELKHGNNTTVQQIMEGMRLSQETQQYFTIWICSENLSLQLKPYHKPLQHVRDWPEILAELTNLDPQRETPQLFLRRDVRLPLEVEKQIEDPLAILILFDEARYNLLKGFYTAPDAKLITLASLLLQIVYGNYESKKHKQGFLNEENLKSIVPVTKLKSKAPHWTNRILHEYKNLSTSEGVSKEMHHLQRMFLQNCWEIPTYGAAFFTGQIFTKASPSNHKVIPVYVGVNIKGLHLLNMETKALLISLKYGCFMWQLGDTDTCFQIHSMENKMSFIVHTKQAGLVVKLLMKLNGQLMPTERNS

In order of rising log2 fold change:
1. LIG4 (UniProt P49917)  -0.245
2. MCMBP isoform 2 (UniProt Q9BTE3)  -0.179
3. MAD2L1BP isoform 3 (UniProt Q15013)  -0.155
4. KMT2A isoform 3 (UniProt Q03164)  -0.102
5. LPIN1 isoform 7 (UniProt Q14693)  -0.082
6. KRIT1 (UniProt O00522)  -0.058
7. LLGL1 (UniProt Q15334)  -0.058
8. MAPK14 isoform 2 (UniProt Q16539)  -0.054
9. KLC4 isoform 3 (UniProt Q9NSK0)  -0.053
10. MECR (UniProt Q9BV79)  -0.038
11. MPZL1 (UniProt O95297)  -0.026
12. MRPL19 (UniProt P49406)  -0.024
13. MME (UniProt P08473)  -0.024
14. MAP2K5 (UniProt Q13163)  -0.021
15. LIMS1 isoform 3 (UniProt P48059)  -0.019
16. LAMP1 (UniProt P11279)  -0.014
17. MAPKAPK3 (UniProt Q16644)  -0.013
18. MAP4 isoform 5 (UniProt P27816)  -0.008
19. KLHL36 (UniProt Q8N4N3)  -0.006
20. MAPK14 (UniProt Q16539)  -0.004
21. KIF4A (UniProt O95239)  -0.002
22. LEPROT (UniProt O15243)  0
23. MINDY1 isoform 3 (UniProt Q8N5J2)  0
24. MAPK3 (UniProt P27361)  0
25. MRPL35 (UniProt Q9NZE8)  0.001
26. MLH1 (UniProt P40692)  0.001
27. LETM1 (UniProt O95202)  0.004
28. MAPK1 (UniProt P28482)  0.005
29. MAP3K4 (UniProt Q9Y6R4)  0.009
30. MAP7D3 (UniProt Q8IWC1)  0.01
31. MAP2K2 (UniProt P36507)  0.015
32. MORF4L1 isoform 2 (UniProt Q9UBU8)  0.023
33. MFF isoform 2 (UniProt Q9GZY8)  0.028
34. MAP4K5 (UniProt Q9Y4K4)  0.044
35. KLHL12 isoform 2 (UniProt Q53G59)  0.048
36. METTL21A (UniProt Q8WXB1)  0.06
37. MCUB (UniProt Q9NWR8)  0.088
38. MARCHF6 (UniProt O60337)  0.09
39. MAP2K7 isoform 4 (UniProt O14733)  0.204

Compound: C[C@@H](Oc1cc(-c2cnn(C3CCNCC3)c2)cnc1N)c1c(Cl)ccc(F)c1Cl [crizotinib]
Assay: as above
In short: as §1

In order of falling log2 fold change:
1. MCMBP isoform 2 (UniProt Q9BTE3)  0.14
2. LIMS1 isoform 3 (UniProt P48059)  0.103
3. MPZL1 (UniProt O95297)  0.074
4. MAPK1 (UniProt P28482)  0.065
5. MAP2K2 (UniProt P36507)  0.039
6. MME (UniProt P08473)  0.037
7. MAP3K4 (UniProt Q9Y6R4)  0.033
8. MORF4L1 isoform 2 (UniProt Q9UBU8)  0.025
9. KLHL36 (UniProt Q8N4N3)  0.021
10. KLHL12 isoform 2 (UniProt Q53G59)  0.016
11. MRPL35 (UniProt Q9NZE8)  0.01
12. MECR (UniProt Q9BV79)  0.007
13. MFF isoform 2 (UniProt Q9GZY8)  0
14. MAP7D3 (UniProt Q8IWC1)  -0.006
15. MAPK3 (UniProt P27361)  -0.01
16. LAMP1 (UniProt P11279)  -0.014
17. LLGL1 (UniProt Q15334)  -0.025
18. MAPKAPK3 (UniProt Q16644)  -0.026
19. KLC4 isoform 3 (UniProt Q9NSK0)  -0.027
20. MAPK14 isoform 2 (UniProt Q16539)  -0.028
21. KMT2A isoform 3 (UniProt Q03164)  -0.033
22. MAP4 isoform 5 (UniProt P27816)  -0.034
23. LPIN1 isoform 7 (UniProt Q14693)  -0.035
24. LIG4 (UniProt P49917)  -0.035
25. METTL21A (UniProt Q8WXB1)  -0.043
26. LETM1 (UniProt O95202)  -0.043
27. KIF4A (UniProt O95239)  -0.043
28. MINDY1 isoform 3 (UniProt Q8N5J2)  -0.045
29. MAP2K7 isoform 4 (UniProt O14733)  -0.05
30. LEPROT (UniProt O15243)  -0.069
31. KRIT1 (UniProt O00522)  -0.07
32. MRPL19 (UniProt P49406)  -0.071
33. MLH1 (UniProt P40692)  -0.085
34. MAD2L1BP isoform 3 (UniProt Q15013)  -0.094
35. MAPK14 (UniProt Q16539)  -0.094
36. MAP2K5 (UniProt Q13163)  -0.109
37. MARCHF6 (UniProt O60337)  -0.118
38. MCUB (UniProt Q9NWR8)  -0.17
